HT1080 IDH1KD tx – qHTS for induction of synthetic lethality in tumor cells producing 2HG: qHTS for the HT-1080-IDH1KD cell line. HT-1080 IDH1 knockdown viability, ATP luminescence, 48 h. Potency, µM (top dose mostly 46.1 µM), usual class: cytotoxic. 2% of 360,000 active. AID 686971, 2013
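CellTiter-Glo luminescence after 48 h compound exposure at 37 degrees C of IDH1-knockdown HT-1080 cells in 5% FBS RPMI. %Activity scaled between DMSO wells and cell-free media wells, with curves fitted and assigned curve classes.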
TDP1 cell noCPT – qHTS for Inhibitors of human tyrosyl-DNA phosphodiesterase 1 (TDP1): qHTS in cells in absence of CPT; DT40 Tdp1-/- hTDP1 cells, no CPT, ATP luminescence, 48 h; Potency, µM (titrated, usually from 46.2 µM), hits mostly inhibitors; 15% of 420,000 active; further: nearly all actives have a fitted effect of over 55% in size
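Chicken DT40 Tdp1-/- cells complemented with human TDP1, screened without camptothecin (DMSO vehicle only), 400 cells/well. Compounds pin-transferred, cells incubated at 37 °C for at least 48 hr. Growth read as ATP-dependent luminescence (CellTiter-Glo, 30 min at RT).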
IL1B secr inh – qHTS for Inhibitors of Inflammasome Signaling: IL-1-beta AlphaLISA Primary Screen | THP-1 LPS/ATP IL-1B secretion, AlphaLISA, 16 h; active compounds read low | 4.7% of 360,000 active | activity change, % at 57.5 µM | AID 743279, 2014; in the data active means activity change below about -50%; inconclusive means mostly about -30% to -49%
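Secreted IL-1B measured by AlphaLISA bead assay after 16 h compound exposure of THP-1 cells; compounds (final up to 57.5 uM) added 1 h before LPS (250 ng/mL) and ATP (1.25 mM) stimulation; lower signal means less secretion.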
TDP1 cell CPT – qHTS for Inhibitors of human tyrosyl-DNA phosphodiesterase 1 (TDP1): qHTS in cells in presence of CPT; Potency, µM (series often up to 46.2 µM), usual class: inhibitors; 12% of 420,000 active; chicken DT40 Tdp1-/-;hTDP1 cells + 20 nM CPT, ATP luminescence, 48 h; AID 686979, 2013; further: nearly all actives have a fitted effect of over 55% in size
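Chicken DT40 Tdp1-/- cells stably complemented with human TDP1 were seeded at 400 cells/well in medium containing 20 nM camptothecin, exposed to pin-transferred compounds, and grown at 37 °C for at least 48 hr. Viability was read as ATP luminescence.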
HT1080-NT tox – qHTS for induction of synthetic lethality in tumor cells producing 2HG: qHTS for the HT-1080-NT fibrosarcoma cell line | HT-1080-NT fibrosarcoma viability, CellTiter-Glo ATP luminescence, 48 h | Potency, µM (doses to about 46.1 µM), hits mostly cytotoxic | 1.6% of 360,000 active | AID 686970, 2013;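 further: NT is the 2HG producing partner of a matched IDH1 knockdown line; nearly all actives have a fitted effect of over 55% in size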
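750 cells/well, RPMI + 5% FBS; 2 h settle, compound pin-transfer, 48 h at 37 degrees C. CellTiter-Glo 10 min RT, luminescence. Normalized to DMSO and media-only wells.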
A number is an active result; – = inactive; ? = inconclusive; · = no result shown; [ ] = dose if it differs, or a comment. In the library only some 19% were active in any assay of this set; here they are far more common. Unless noted, the call rests on the fitted dose curve; in most records, active means well fitted curve in the direction sought with a large enough effect; inconclusive means small, poorly fitted or top-dose-only effect, or another doubt; inactive means no such curve, though single readings can be large; an effect the other way counts as inactive or inconclusive.

SMILES	HT1080 IDH1KD tx	TDP1 cell noCPT	IL1B secr inh	TDP1 cell CPT	HT1080-NT tox
COc1ccc(CNC(=O)C(c2ccncc2)N(C(=O)Cc2cccs2)c2ccccc2)cc1 (stereo unspecified)	–	?	–	?	–
c1ccc(Nc2ccccn2)cc1	–	26µM	–	?	–
COc1ccc(CN(C(=O)Nc2cccc(Cl)c2)c2ccccn2)cc1OC	·	13µM	·	?	·
O=[N+]([O-])c1ccc(N2CCN(c3ccccc3)CC2)cc1	–	–	?	–	–
Clc1ccccc1-c1nn2c(-c3cc(-c4ccccc4)n[nH]3)nnc2s1	·	11.2µM	·	12.6µM	·
CC(C)(C)CC(C)(C)c1ccc(OCC(=O)Nc2ccc(S(=O)(=O)Nc3ncccn3)cc2)cc1	·	–	·	–	·
CCCn1c(N)c(N2CCCCC2)c(=O)n(CC(=O)Nc2ccccc2C(F)(F)F)c1=O	–	–	–	–	–
COc1ccccc1C(=O)N(Cc1nc(-c2ccc(Cl)cc2)no1)C(C)C	–	16µM	–	29µM	–
C=CC[C@@H](CC(=O)N[C@@H](CO)Cc1ccccc1)C(=O)N[C@@H](COC(=O)[C@@H](CC=C)Cc1ccc(F)cc1)Cc1ccccc1	–	?	–	–	–
COc1ccc(S(=O)(=O)N2CCN(C(=O)c3ccccc3Cc3ccccc3)CC2)cc1OC	–	23.1µM	–	?	–
N#C/C(=N\Nc1ccc([N+](=O)[O-])cc1)C(N)=S	13µM	23.1µM	-65.9	?	?
O=C1Nc2ccccc2C(O)(C(=O)NCc2ccc3c(c2)OCO3)N1c1ccc(Cl)c(Cl)c1 (stereo unspecified)	–	–	–	–	–
COCCn1c(=O)c(-c2ccccc2)nc2cnc(OC)nc21	·	–	·	–	·
CS(=O)(=O)c1ccccc1-c1nnc(NC(=O)c2ccc3c(c2)OCCO3)o1	·	?	·	–	·
Cc1ccc(C)c(N2CCN(C(=O)Cn3nc(Cc4cccnc4)c4ccccc4c3=O)CC2)c1	·	23µM	·	?	·
c1ccc2c(-c3ccc(OCCN4CCCCC4)cc3)c(-c3ccsc3)sc2c1	–	16.4µM	–	16.4µM	–
COc1ccc(S(=O)(=O)Nc2c(NC3CCCCC3)c3ccccc3oc2=O)cc1	–	–	–	?	–
Cc1ccc(NC(=O)c2cnn(-c3ccccc3)c2NC(=O)c2ccco2)cc1	–	?	–	13µM	–
Cc1noc2ncnc(SCc3ccc(C(F)(F)F)cc3)c12	–	16.4µM	?	?	–
COc1ccc(Cn2c(C3CC3)nc3ccc(NC(C)=O)cc3c2=O)cc1	–	–	–	–	–
Cn1c2ccccc2c2cc(C(=O)N3CCOc4ccc(C(C)(O)CCn5cccn5)cc4C3)ccc21 (stereo unspecified)	·	–	·	–	·
Cc1ccc(NC(=O)CSc2ccccc2NC(=O)c2ccccc2Cl)cc1Cl	–	18.4µM	–	?	–
O=C(Cc1cccs1)N[C@@H]1c2ccccc2CC[C@@H]1OCc1ccccc1	–	–	–	–	–
COc1ccc(C2CC(c3cccc(C(F)(F)F)c3)=NN2c2ccc(S(N)(=O)=O)cc2)cc1 (stereo unspecified)	–	25.9µM	?	?	?
COc1ccc(C(=O)Nc2cccc([N+](=O)[O-])c2)cc1Br	–	–	–	–	?
SMILES	HT1080 IDH1KD tx	TDP1 cell noCPT	IL1B secr inh	TDP1 cell CPT	HT1080-NT tox
Cc1cc(C)cc(NC(=O)C2CCCN2S(=O)(=O)c2ccc3nc(-c4ccccc4)[nH]c3c2)c1 (stereo unspecified)	·	15µM	·	?	·
NC(=O)C1(Nc2ccc(Br)cc2)CCCC1	–	–	–	–	–
COc1ccc([N+](=O)[O-])cc1NC(=O)C(C)OC(=O)C1CCC1 (stereo unspecified)	–	–	–	–	–
COc1ccccc1NC(=O)c1sc2nc(N3CCOCC3)c3c(c2c1N)CCCC3	–	?	–	?	–
O=C(Cn1ncc2c3ccccc3n(Cc3ccccc3F)c2c1=O)NCc1ccccc1Cl	·	18.4µM	·	20.6µM	·
CCc1ccc(NC(=O)Cn2c(=O)n(-c3ccc(Cl)c(Cl)c3)c(=O)c3c(C)c(C)sc32)cc1	·	–	·	–	·
N=c1c2c(-c3ccccc3)c(-c3ccccc3)n(Cc3ccccc3)c2ncn1CCCn1ccnc1	23µM	?	–	16µM	23µM
COc1ccc(S(=O)(=O)N2CCCCCC2)cc1C(=O)Nc1cc(C)ccn1	–	?	–	21µM	–[9.24 µM]
Cc1ccc(Sc2ncccc2C(N)=O)cc1	–	–	–	–	–
COc1ccccc1NC(=O)C1=C(C)Nc2nc(-c3cccnc3)nn2C1c1ccccn1 (stereo unspecified)	–	–	–	?	–
COc1ccccc1CNc1nc(NCc2cccc(OC)c2OC)c2sccc2n1	?	7.3µM	-90	4.6µM	21µM
O=C(Nc1ccc(Cl)cc1)Nc1ccc2c(c1)OCO2	–	–	–	–	–
Cc1cc(N/N=C/c2ccc(N(C)C)cc2)nc(NCc2ccccc2)n1	–	5.8µM	-60.7	7.31µM	–
CC(C)c1cccc(-c2csc(C(C)(O)c3ccccc3)n2)c1 (stereo unspecified)	?	23µM	–	?	?
O=C1Nc2c(Cl)cccc2C1=O	?	23.1µM	–	14.6µM	?
CCOC(=O)N1CCN(C(=O)c2ccc3c(c2)N(Cc2cccc(Cl)c2)C(=O)c2ccccc2S3=O)CC1 (stereo unspecified)	–	25.9µM	–	16.4µM	–
Nc1ccccc1C(=O)Nc1cccc(C(=O)O)c1	–	–	–	–	–
CC1=C/C(=N\OS(=O)(=O)c2ccccc2)C(C)=CC1=O	9.2µM	0.82µM	-98	0.58µM	4.6µM
CCOC(=O)N(C)C[C@@H]1OCc2cnnn2CCCC(=O)N([C@H](C)CO)C[C@H]1C	–	–	–	–	–
O=C(CC1CCCCC1)Nc1ccc(-c2ccc3nncn3n2)cc1	?	18.4µM	–	?	?
Cc1ccc(OCc2nc3ccccc3n2CCOc2ccc(Cl)cc2)cc1	·	18µM	·	?	·
